# Screening results as filed in PubChem.
# The list is not random: actives were taken first. Their share in the collection is about 2.4%.
# M1 ag parental: nonselective activator or artifact in parental CHO-K1 cells; Fluo-8 calcium fluorescence; scaled to maximal ATP response, vehicle zero; activation, % at 3 µM; 360,000 tested, 0.48% active; AID 602248; in the data active means activation above about 15%;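 further: untransfected CHO-K1 host cells lacking M1 receptor as counterscreen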
# CHO-K1 Ca PAM: nonselective activator or artifact in parental CHO-K1 calcium assay | ATP EC20, Fluo-8 calcium fluorescence; 0% at ATP EC20, 100% at ATP max | activation, % at 3 µM | 360,000 tested, 0.02% active | AID 602247;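 active means activation above the run cutoff, the mean activation of all test compounds plus 3 SD, cut at about 40% in these data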;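 further: peak over basal fluorescence ratio in a 140 s read after ATP addition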
# CHRM1 antagonist: antagonists of human M1 muscarinic receptor. P11229. CHO-K1 hM1, Fluo-8 calcium fluorescence, ACh EC80 antagonist. inhibition, % at 3 µM. 360,000 tested, 1.3% active. AID 588852;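 active means percent inhibition above its own plate's cutoff, namely the mean of that plate's compound wells plus 3 SD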;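 further: peak over basal fluorescence ratio during 140 s after agonist addition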
# Target sequence (P11229 whole entry, looked up): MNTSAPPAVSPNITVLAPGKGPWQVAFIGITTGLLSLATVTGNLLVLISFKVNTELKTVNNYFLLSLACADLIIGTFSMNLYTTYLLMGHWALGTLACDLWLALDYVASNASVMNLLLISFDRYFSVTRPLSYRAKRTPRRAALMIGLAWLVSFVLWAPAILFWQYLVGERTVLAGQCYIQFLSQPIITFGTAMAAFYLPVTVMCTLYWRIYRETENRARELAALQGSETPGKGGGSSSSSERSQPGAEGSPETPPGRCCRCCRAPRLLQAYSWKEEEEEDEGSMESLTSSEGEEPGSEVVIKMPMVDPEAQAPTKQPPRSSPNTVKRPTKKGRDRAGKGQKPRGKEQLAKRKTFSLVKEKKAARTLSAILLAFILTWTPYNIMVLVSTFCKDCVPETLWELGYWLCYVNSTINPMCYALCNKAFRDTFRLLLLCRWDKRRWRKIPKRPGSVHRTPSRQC
# CHO-K1 Ca antag: M1 antagonist counterscreen hit in parental CHO-K1 cells; ATP-induced calcium, Fluo-8 fluorescence; inhibition, % at 3 µM; 360,000 tested, 0.6% active; AID 602250;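 active means inhibition above a per-plate cutoff, the plate's mean sample inhibition plus 3 SD, cut at about 24% in these data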
# CHRM1 agonist: human M1 muscarinic receptor agonism; CHO-K1 hM1, Fluo-8 calcium fluorescence, agonist mode; 0% DMSO, 100% acetylcholine EC100; 360,000 tested, 0.33% active; P11229; activation, % at 3 µM;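 active means activation above the run's mean compound activation plus 3 SD, cut at about 16% in these data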;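 further: peak over basal fluorescence ratio within a 140 s kinetic read after compound addition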
# M1 PAM: positive allosteric modulators of human M1 muscarinic receptor; CHO-K1 hM1, Fluo-8 calcium fluorescence, ACh EC20; 0% = ACh EC20, 100% = maximal ACh; activation, % at 3 µM; 360,000 tested, 0.088% active; AID 588819; in the data active means activation above about 19%, passing the limit was not always enough
# A number is an active result; - = inactive; . = no result shown; ! = a repeat was not active.
SMILES,M1 ag parental,CHO-K1 Ca PAM,CHRM1 antagonist,CHO-K1 Ca antag,CHRM1 agonist,M1 PAM
CC1(C(=O)Nc2cccc(OC(F)(F)F)c2)Cc2c(-c3ccc4c(c3)OCO4)ccnc2O1 (stereo not drawn),-,-,-,-,-,-
CC(C)Oc1ccc(Cn2c(-c3ccco3)n[nH]c2=S)cc1,-,-,29.3,-,-,-
COc1ccc(CCNc2nc(C)nc3c2nnn3Cc2ccccc2)cc1,-,-,-,-,-,-
CN1/C(=C\C=C2/SC(=S)NC2=O)C(C)(C)c2ccccc21,71.9,-,61.9,59.1,57.4,-
Cn1nc(C(F)(F)F)c(C(=O)Nc2ccc(F)cc2F)c1Sc1cccc(C(F)(F)F)c1,-,-,34,-,-,-
CCOC(=O)C1(C)CCCCN1C(=O)c1cccnc1 (stereo not drawn),-,-,-,-,-,27.2
COc1ccc(N2CCN(C(=O)c3ccc(Br)o3)CC2)cc1,-,-,-,-,-,-
COc1ccc2c3c(cccc13)C(=O)CC2,30.1,-,-,-,119.0,-
Cc1ccc(C(=O)NC(C)c2ccc(S(N)(=O)=O)cc2)s1 (stereo not drawn),-,-,-,-,-,29
COc1cc([N+](=O)[O-])ccc1N=Nc1c(N)[nH]n(-c2ccccc2)c1=O,17,-,-,-,-,-
COc1ccc(C(=O)NCCNc2ccccc2[N+](=O)[O-])cc1,-,-,-,-,-,-
COc1ccc(CCNC(=O)c2ccc3ccccc3n2)cc1OC,-,-,-,-,-,-
O=C(NCc1ccccn1)c1ccccc1OCc1ccc(F)cc1,-,-,-,-,-,-
O=C(CCC1CCCN(Cc2cccc3c2OCO3)C1)NCc1ccc(F)c(F)c1 (stereo not drawn),-,-,42.1,-,-,-
O=C(Nc1ccc(N2CCOCC2)cc1)Nc1ccc2nc(-c3ccco3)c(-c3ccco3)nc2c1,-,-,33.4,-,-,-
N/C(Cc1ccc(Cl)cc1)=N\OC(=O)c1ccccc1,-,-,-,-,-,-
CC(C)(C)c1ccc(C(=O)NC(=S)NNC(=O)c2cccs2)cc1,85,-,27,-,92,-
CC(C)(C)OC(=O)NCc1ccc(CNC(=O)c2[nH]cnc2C(=O)NC2CCN(C(=O)OC(C)(C)C)CC2)cc1,-,-,34,-,-,-
O=C(COc1cccc(Br)c1)N/N=C/c1ccc2c(c1)OCCO2,-,-,-,-,-,-
FC(F)Sc1ccc(NC(=S)N2CCN(c3ccccn3)CC2)cc1,-,-,22,-,-,-
Cc1nn(CC(O)CN2c3ccccc3Sc3ccccc32)c(C)c1Br (stereo not drawn),18.4,-,-,-,-,-
COc1ccccc1-c1coc2c(CN3CCCC(C)C3)c(O)ccc2c1=O (stereo not drawn),-,-,-,-,-,-
CCOc1ccc(NS(=O)(=O)c2ccc(C(=O)N3CCCCC3)cc2)cc1,19,-,-,-,23,-
O=C(O)c1cn2c3c(ccc(Cl)c3c1=O)OCC2,-,-,-,-,-,26.0
FC(F)(F)c1cccc(CNC(=S)Nc2ccccc2)c1,-,-,-,26.8,-,-
SMILES,M1 ag parental,CHO-K1 Ca PAM,CHRM1 antagonist,CHO-K1 Ca antag,CHRM1 agonist,M1 PAM
CCC(=O)N/N=C/c1ccc(-c2ccc([N+](=O)[O-])cc2)o1,-,-,-,-,-,-
CN(C)S(=O)(=O)c1cccc(NC(=O)c2cccc(S(=O)(=O)N3CCCCCC3)c2)c1,-,-,33,-,-,-
COc1cccc(CN2CCNC(=O)C2CC(=O)NCCc2nc(C)c(C)s2)c1OC (stereo not drawn),-,-,-,-,-,-
CC(C)CC1Nc2ncnc(N3CCN(c4ccccn4)CC3)c2N(Cc2ccc(Br)cc2)C1=O (stereo not drawn),-,-,40.1!,-,-,-
CCn1c(=O)c(C(=O)Nc2nc3ccccc3[nH]2)c(O)c2ccccc21,-,-,51,-,-,-
CCOC(=O)[C@@H]1[C@H]2COc3cc(OC)ccc3[C@H]2N2C(=O)N(c3ccc(C)cc3)C(=O)[C@]12C,-,-,-,-,-,-
O=C1[C@@H]2[C@@H](CN3CN(c4ccccc4)N=C(c4ccccc4)[C@@]23c2ccccc2)C(=O)N1c1ccccc1,-,41.5,-,-,-,-
Cc1ccccc1SCC(=O)NCC1(N2CCCCC2)CCCCC1,-,-,-,-,-,-
O=C(Cn1cnc2ccccc21)Nc1ccc(C(=O)O)cc1,-,-,-,-,-,-
COC(=O)c1ccc(OC)c(CSc2nnc(COc3ccc(Cl)cc3)o2)c1,-,-,-,24,-,-
NC(=O)c1ccccc1NC(=O)CN1CCCCCC1,-,-,-,-,-,-
Cc1ccccc1C1CC(=O)c2ccccc2C1C (stereo not drawn),-,-,-,-,-,-
O=C(CN1C(=O)C2CC=CCC2C1=O)Nc1nnc(C2CC2)s1 (stereo not drawn),-,-,-,-,-,-
Cc1cccc2c1N(CCOc1ccccc1Cl)C(=O)C2=O,-,-,-,-,23.6,-
Oc1ccccc1N=Cc1c(O)ccc2ccccc12,-,-,-,-,22.3,-
CC(C)N(C)C(=O)c1ccc(OC2CCN(CCc3ccccc3)CC2)cc1,-,-,-,-,-,-
CCOC(=O)c1cc(C)n(-c2c(C)n(C)n(-c3ccccc3)c2=O)c1C,-,-,34.1,-,-,-
CC(=O)Nc1cccc(C(=O)/C=C/c2ccc(N(C)C)cc2)c1,87,-,55,44,113,-
Cc1cc(=O)[nH]c(SCC(=O)N2CCCCC2)n1,-,-,-,-,-,-
CCCN=C1CC(C)(C)CC(=O)/C1=C(/O)CCC,18,-,-,-,-,-
Cc1cccc(C)c1C(=NCCCN(C)C)c1ccccc1,-,-,79,-,-,-
COc1ccc(N2CCN(CCCNC(=O)C3CCC(CNc4nc(=S)[nH]c5ccccc45)CC3)CC2)cc1 (stereo not drawn),-,-,-,-,-,-
O=C(Nc1cccc(Cl)c1)c1cccc(N2C(=O)C3CC=CCC3C2=O)c1 (stereo not drawn),17,-,-,-,-,-
S=c1nc2c(n[nH]1)c1ccccc1n2CCc1ccccc1,-,-,-,-,20.0,-
COc1ccccc1C(=O)Nc1cccc2nc(C)ccc12,-,-,-,-,-,-
COc1ccc(CN2C(=O)C(CC(C)C)Nc3ncnc(N4CCN(c5ccccn5)CC4)c32)cc1 (stereo not drawn),-,-,-,-,-,-
Cc1cc(NC(=O)c2ccc(Cl)cc2)n(CCC#N)n1,16,-,-,-,-,-
CC(C)(C)c1cc2cccnc2n1Cc1cccc(Cl)c1,-,-,31,-,-,-
